Measured values as given in the supplement of paper PMC7156485.
± gives the standard deviation of the averaged measurements.

Key:
Conditions in all cases: concentration: 10 µM; 24 h
HCC1569 [1] = experiment: cell number relative to DMSO (% of DMSO); higher = more cells (less growth inhibition / toxicity)
Method in brief: (§1)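 Cell number or H1.0 nuclear intensity appears as percent of the plate control, based on the median of replicates. Measurements came from HCC1569 and TDF cells exposed in triplicate to compounds at 10 µM for 24 h at 37 °C, then imaged in six fields per well at ×10. Positional effects were smoothed out of HCC1569 values.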

TDF [2] = experiment: as above
Method in brief: as §1

TDF [3] = experiment: H1.0 immunofluorescence intensity relative to DMSO (% of DMSO); higher = stronger H1.0 induction, active = 120 or more
Method in brief: as §1

HCC1569 [4] = experiment: H1.0 immunofluorescence intensity relative to DMSO (% of DMSO); higher = stronger H1.0 induction, active = 140 or more
Method in brief: as §1
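For H1.0 immunofluorescence intensity relative to DMSO in this document: TDF is a line of transformed human dermal fibroblasts of mesenchymal origin.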
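For cell number relative to DMSO in this document: TDF denotes transformed human dermal fibroblasts of mesenchymal origin.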

Compound | cell number (HCC1569 [1]) | cell number (TDF [2]) | H1.0 immunofluorescence intensity (TDF [3]) | H1.0 immunofluorescence intensity (HCC1569 [4])
CCCCC(=O)O[C@]1(C(=O)CO)[C@@H](C)C[C@H]2[C@@H]3CCC4=CC(=O)C=C[C@]4(C)[C@@]3(F)[C@@H](O)C[C@@]21C | 96.4 | 106 | 87.6 (inactive) | 103 (inactive)
COc1nc(C)nc(Cl)c1NC1=NCCN1.Cl [Moxonidine hydrochloride] | 102 | 102 | 92 (inactive) | 90.3 (inactive)
CC12CCC(=O)C=C1CCC1C2C(O)CC2(C)C(C(=O)CO)CCC12 (stereo not drawn) [Corticosterone] | 101 ± 2.6 | 103.3 ± 0.6 | 92.8 (inactive) | 100 (inactive)
Cl.Cl.Fc1ccc(C(c2ccc(F)cc2)N2CCN(CC=Cc3ccccc3)CC2)cc1 [Flunarizine.2HCl] | 97.6 | 105 | 92.2 (inactive) | 112 (inactive)
CCCCCC=CCC=CCC=CCC=CCCCCCC(=O)O [Adrenic acid (22:4 n-6)] | 99 | 107 | 108 (inactive) | 99.9 (inactive)
Cc1ccc2c(c1)C(N1CCN(C)CC1)=Nc1cccnc1N2 | 103 | 102 | 89.8 (inactive) | 99 (inactive)
Cc1ccc(-c2n[nH]c3c2C(c2cccc(O)c2)N(c2ccc(C(=O)O)cc2)C3=O)cc1 (stereo not drawn) | 103 | 92.6 | 95 (inactive) | 116 (inactive)
COc1ccc2c(c1)c(C1=C(c3c[nH]c4ccccc34)C(=O)NC1=O)cn2CCCN(C)C | 83.9 | 99.3 | 98.6 (inactive) | 174 (active)
CC(=O)C1=C(O)C=C2Oc3c(C(C)=O)c(O)c(C)c(O)c3C2(C)C1=O (single isomer, unassigned; (+)) [(+)-Usnic acid] | 100 | 109 | 96.7 (inactive) | 91.2 (inactive)
CC(C=CC1=C(C)CCCC1(C)C)=CC=CC(C)=CC(=O)O [13-cis Retinoic acid] | 98.1 ± 4.4 | 104 ± 2.9 | 92.9 (inactive) | 111 (inactive)
CC(=O)Oc1ccccc1C(=O)Oc1ccc(CO[N+](=O)[O-])cc1 [4-[(nitrooxy)methyl]phenyl 2-(acetyloxy)benzoate] | 50.1 | 66.5 | 110 (inactive) | 143 (active)
CCCCCN(CCCCC)C(=O)C(CCC(=O)O)NC(=O)c1ccc(Cl)c(Cl)c1 (stereo not drawn) [Lorglumide] | 100 | 91.5 | 102 (inactive) | 96.4 (inactive)
COc1cc(NC(C)CCCN)c2ncccc2c1 (stereo not drawn) [Primaquine] | 102 | 104 | 96.2 (inactive) | 113 (inactive)
COc1cc2nc(N3CCN(C(=O)C4CCCO4)CC3)nc(N)c2cc1OC.Cl (stereo not drawn) [Terazosin hydrochloride] | 100 | 95.1 | 92.6 (inactive) | 102 (inactive)
Cn1nnc2c(C(N)=O)ncn2c1=O [Temozolomide] | 105 | 91.4 | 105 (inactive) | 101 (inactive)
COc1ccc(C2(C#N)CCC(C(=O)O)CC2)cc1OC1CCCC1 (stereo not drawn) | 105 | 99.6 | 98.8 (inactive) | 90.2 (inactive)
CCCCCCCCCCCC=CCCCCCC(=O)O [7(Z)-Nonadecenoic acid] | 97.8 | 104 | 101 (inactive) | 96.9 (inactive)
COc1ccc(CN(CCN(C)C)c2ccccn2)cc1.O=C(O)C=CC(=O)O [Pyrilamine maleate] | 103 | 104 | 99.6 (inactive) | 100 (inactive)
CCCCCC(O)C=CC=CC=CC(O)CC=CCCCC(=O)O [8(R),15(S)-DIHETE all trans] | 102 | 107 | 91.4 (inactive) | 98.4 (inactive)
CC(C)(C)NC(=O)C1CCC2C3CCC4NC(=O)C=CC4(C)C3CCC12C (stereo not drawn) [Finasteride] | 102 | 97.4 | 95.4 (inactive) | 108 (inactive)
O=Cc1c2[nH]c3ccccc3c2cc2[nH]c3ccccc3c12 [6-Formylindolo [3,2-B] carbazole] | 101 | 99 | 91.4 (inactive) | 100 (inactive)

Compound | cell number (HCC1569 [1]) | cell number (TDF [2]) | H1.0 immunofluorescence intensity (TDF [3]) | H1.0 immunofluorescence intensity (HCC1569 [4])
CC(C)(C)C1(O)CCN2CC3c4ccccc4CCc4cccc(c43)C2C1.Cl (single isomer, unassigned; (+)) [(+)-Butaclamol.HCl] | 106 | 108 | 95.7 (inactive) | 100 (inactive)
CCC(=C(c1ccccc1)c1ccc(OCCN(C)C)cc1)c1ccccc1.O=C(O)CC(O)(CC(=O)O)C(=O)O [Tamoxifen citrate] | 85.2 | 95.2 | 115 (inactive) | 146 (active)
Cc1ccc(CN2C(=O)S/C(=C\c3ccc(Cl)cc3)C2=O)cc1 | 99.6 | 117 | 98.2 (inactive) | 97.2 (inactive)
Clc1ccc(C(Cn2ccnc2)OCc2ccsc2Cl)c(Cl)c1 (stereo not drawn) [Tioconazole] | 102 | 94.9 | 103 (inactive) | 113 (inactive)
Cc1ccccc1/N=N/c1ccc(NC(=O)c2ccnn2C)c(C)c1 | 94.6 | 98.7 | 98.5 (inactive) | 110 (inactive)
CC(=O)OC(C)C[N+](C)(C)C.[Cl-] (stereo not drawn) [Acetyl-beta-methylcholine chloride] | 110 | 94.7 | 96.2 (inactive) | 88.4 (inactive)
Cn1c(NCCN(CCO)CCCc2ccc([N+](=O)[O-])cc2)cc(=O)n(C)c1=O [Nifekalant] | 101 | 99.4 | 96.3 (inactive) | 100 (inactive)
CN1CCN(CCCN2c3ccccc3Sc3ccc(Cl)cc32)CC1.O=C(O)C=CC(=O)O.O=C(O)C=CC(=O)O [Prochlorperazine dimaleate] | 83.7 | 105 | 110 (inactive) | 157 (active)
N=C(N)N1CCc2ccccc2C1 [Debrisoquin] | 103 | 102 | 96 (inactive) | 96.4 (inactive)
CC(C)(N)c1ccc(-c2nc3ccccc3nc2-c2ccccc2)cc1 | 95.6 | 95.3 | 106 (inactive) | 103 (inactive)
CC1=CC(=O)C(C(C)C)=CC1=O [Thymoquinone] | 104 ± 1.4 | 102 ± 3.6 | 93.5 (inactive) | 93.3 (inactive)
CCCCCC(O)C=CC1C(O)CC(O)C1CC=CCCCC(=O)O (stereo not drawn) [9b,11a Prostaglandin F2] | 100 | 98 | 93.3 (inactive) | 97.5 (inactive)
CCCCC(C)(C)C(O)C=CC1C(O)CC(=O)C1CC=CCCCC(=O)O (stereo not drawn) [16,16-Dimethyl-prostaglandin E2] | 100 | 110 | 94.7 (inactive) | 109 (inactive)
O=c1[nH][nH]c2nnc(-c3c(-c4ccccc4)nn4ccccc34)cc12 [ERK Inhibitor II,                   Negative control] | 98.3 | 98.8 | 95.5 (inactive) | 122 (inactive)
CCCOC(=O)c1cc(O)c(O)c(O)c1 [N-Propyl gallate] | 89 | 91 | 100 (inactive) | 107 (inactive)
COc1ccc(OC)c2c(=S)c3ccccc3[nH]c12 | 105 | 92 | 106 (inactive) | 111 (inactive)
CN(C)CCCN1c2ccccc2Sc2ccc(Cl)cc21.Cl [Chlorpromazine.HCl] | 96.5 | 99.7 | 106 (inactive) | 113 (inactive)
Cc1cc(NC(=O)CS(=O)(=O)c2cn(Cc3cc(Br)ccc3F)c3ccccc23)no1 | 82.5 | 99.6 | 90 (inactive) | 151 (active)
CC(C)Nc1cccnc1N1CCN(C(=O)c2cc3cc(NS(C)(=O)=O)ccc3[nH]2)CC1.CS(=O)(=O)O [Delavirdine mesylate] | 101 | 102 | 99.1 (inactive) | 110 (inactive)
O=C1Cc2c([nH]c3ccc([N+](=O)[O-])cc23)-c2ccccc2N1 [Alsterpaullone] | 82.4 ± 33 | 72.6 ± 41 | 92.9 (inactive) | 99.1 (inactive)
C#CCn1c(=O)c2c(ncn2C)n(C)c1=O [3,7-Dimethyl-I-propargylxanthine] | 99.5 | 97.1 | 91.6 (inactive) | 93.4 (inactive)
